# In the library only some 3.6% were active in any assay of this set; here they are far more common.
# mHTT CaM bind: inhibitors of human mutant huntingtin-calmodulin interaction; AID 1671202; AlphaScreen His-mHTT/GST-CaM binding, luminescence; P42858; inhibition, % at 15 µM; 190,000 tested, 3.6% active;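 also: 0% = both proteins with DMSO and 100% = one protein alone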
# Pf apPOL block: Pf-apPOL DNA polymerase inhibition. Recombinant Pf-apPOL, molecular beacon fluorescence, 1.5 h. inhibition, % at 10 µM. 210,000 tested, 0.25% active
# Active calls of the source: *; i = inactive; . = no result given; ! = not confirmed by another sample. Rule as the data show it: active = inhibition above about 50%; inactive = the rest.
SMILES,mHTT CaM bind,Pf apPOL block
COc1ccc(NC(=O)N2CC3CCCN3c3ccccc32)cc1 (centres undefined),62*,1
O=S(=O)(c1ccc2[nH]c3c(c2c1)CCCCC3)N1CCCCC1,76*,-2
COCC(C)(O)CNC(=O)Nc1cccc(OC)c1OC (centres undefined),-12,-4
CN1CCN(C(=O)CCC2CCCN(C(=O)Nc3ccc(F)cc3)C2)CC1 (centres undefined),0,-7
COc1ccccc1C(=O)NC1CCN(c2ccc(C)cc2)C1=O (centres undefined),-3,-4
Clc1ccc(-c2csc(-c3ccc(-c4csnn4)cc3)n2)s1,.,1
CCOC(=O)N1CCN(C(=O)CCc2csc(NC(=O)c3ccc(F)cc3)n2)CC1,-15,-8
O=c1[nH]c2c(=O)[nH]c(=S)[nH]c2nc1C=C(O)c1ccccc1,.,90*
Cc1ccccc1N=C1C(=O)N(CN2CCOCC2)c2ccccc21,7,-3
O=C(c1cccc(Oc2cc(-c3ccccc3)ncn2)c1)N1CCCC1,70*,60*
Cc1ccc(N=Cc2cc3ccccc3[nH]c2=O)cc1,57*,-1
O=C(c1ccc(Cn2cncn2)cc1)N1CCc2ccccc2C1,3,-10
CCn1c(N2CCC(C(=O)NCc3ccc(OC)cc3)CC2)cc(=O)n(C)c1=O,57*,-6
COC(=O)c1ccc2c(c1)N(C)S(=O)(=O)CC2=O,.,-8
Cc1ccnc(NC(c2ccncc2)c2ccc3cccnc3c2O)c1 (centres undefined),100*,5
COc1ccc(C2CC(O)(c3ccccc3)Oc3cc(OC)c(OC)c(OC)c32)cc1 (centres undefined),86*,-2
COc1c(C(C)C)cc(NC(C)=O)cc1C(C)C,-1,-3
CN(C)c1ncncc1N1CCC(C(=O)NCc2ccc(Cl)cc2)CC1,8,-9
Cc1ccc(-c2cc(C(=O)N3CCN(c4ccccn4)CC3)c(C)[nH]2)cc1C,98*,-8
CC(Oc1ccccc1F)C(=O)NCCOc1ccc(-c2ccccn2)nn1 (centres undefined),100*,-9
O=S(=O)(Cc1nc(-c2cccc(Cl)c2)no1)c1ccc(F)cc1,-14,-8
O=C(NCc1ccccc1Cl)c1ccc2c(c1)NC(=O)C(N1CCCC1)S2 (centres undefined),6,-16
O=C(Nc1ccc(F)c(F)c1)c1ccc(N2CC3CC(C2)c2cccc(=O)n2C3)c([N+](=O)[O-])c1 (centres undefined),22,-5
Cc1ccc(-c2cnc(N3CCCC(C(=O)NCCC4=CCCCC4)C3)nc2)cc1 (centres undefined),-6,6
c1coc(CN2COc3cc4c(cc3C2)OCN(Cc2ccco2)C4)c1,3,.
SMILES,mHTT CaM bind,Pf apPOL block
O=C(NCCCn1nc(-c2ccc(Cl)cc2)ccc1=O)C1CCCC1,-9,-25
CC1(C)CC(=O)C2=C(C1)NC1=C(C(=O)c3ccccc31)C2c1ccc([N+](=O)[O-])o1 (centres undefined),55*,-3
Cc1cc(C)cc(NC(=S)NCCCNC(=O)OC(C)(C)C)c1,.,0
CCCCC(C(=O)O)N1C(=O)C(=Cc2ccco2)SC1=S (centres undefined),29,52*
Cn1cccc1/C=N/NC(=O)c1cccs1,i,.
CC(C)NC(=O)N1CC(c2nc(-c3ccncc3)no2)C1,-12,-5
COc1cc(S(=O)(=O)n2nnc3ccccc32)ccc1Cl,88*!,-9
Oc1ccccc1-c1cc(-c2ccccc2)no1,-10,-5
O=C(Nc1nncs1)c1ccc(Cl)c([N+](=O)[O-])c1,-1,0
c1ccc(CN=C2SC(=Nc3ccccc3)C3=C2CCCC3)cc1,.,5
CCn1ncc(NC(=O)c2ccc(C)cc2)c(N2CCCCC2)c1=O,-4,-3
CCOc1ccc(C2=C/C(=C\c3cccs3)C(=O)O2)cc1,9,52*
CC1(C)N=c2ccc([N+](=O)[O-])cc2=N1,.,64*
Cc1cccc(NC(=O)C2CCCC2)n1,-8,0
Cc1cccc(NC(=O)Cc2nc(-c3ccccn3)n[nH]2)c1C,99*,-8
Cc1cc(Br)c(O)c(C2NC(C(=O)O)Cc3c2[nH]c2ccccc32)c1 (centres undefined),13,-1
O=C(O)c1[nH]c2ccccc2c1CC(=O)N1CCN(c2ccc([N+](=O)[O-])cc2)CC1,7,-3
Cc1ccccc1Cc1c(C)nc2nc(SCC(=O)NCCCN3CCOCC3)nn2c1C,10,-6
CCN(CC)C(=O)CSc1nc2n[nH]c(C)c2c(=N)n1-c1ccc(C)c(Cl)c1,14,-3
COc1ccc(OC)c(S(=O)(=O)c2ccc([N+](=O)[O-])cc2Cl)c1,.,-10
